High-throughput results: PubChem, National Center for Advancing Translational Sciences (NCATS)
CHX counter: Cycloheximide Counterscreen for Small Molecule Inhibitors of Shiga Toxin; max response, %; AID 2314, 2010; 300,000 tested, 12% active; cell reporter, cycloheximide protein synthesis inhibition counterscreen; in the data active = max response mostly above about 13%, no sharp cut-off; inactive = mostly below about 14%; note: read at 38.3 µM for the half of the compounds with a filed dose; 0% is about no effect
NS1 inh: qHTS Assay for Inhibitors of Influenza NS1 Protein Function; Potency, µM (series often up to 46.1 µM), inactives show top-dose activity, positive = more growth; AID 2326, 2010; 270,000 tested, 0.4% active; calls by dose curve; note: potency is the fitted concentration of half-maximal effect; actives are rising curves; nearly all actives have a fitted effect of over 50% in size
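Recovery from NS1-induced slow growth read by OD600 in budding yeast switched to galactose assay medium (pH 6.0, -URA) at 1:100 dilution. Compound 23 nl per well; the matching strain lacking NS1 serves as control.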
Shiga inhibitor: A qHTS for Small Molecule Inhibitors of Shiga Toxin; Vero cells, Shiga toxin protein synthesis inhibition reporter; 290,000 tested, 9.2% active; AID 2315, 2010; inhibition, % at 38.7 µM; in the data active = inhibition mostly above about 28%, no sharp cut-off; inactive = mostly below about 43%; note: 0% is about no effect
Sm TGR inh: qHTS Assay for the Inhibitors of Schistosoma Mansoni Peroxiredoxins; Schistosoma mansoni thioredoxin glutathione reductase (TGR), Q962Y6; purified TGR, DTNB reduction, TNB absorbance 405 nm; Potency, µM (series often up to 114 µM), for the others: at the highest dose activity change, negative = inhibition, hits mostly inhibitors; 360,000 tested, 3% active; AID 485364, 2010; note: potency is the fitted concentration of half-maximal effect; % is set by controls: 0 for no effect and ±100 for the full control effect; nearly all actives have a fitted effect of over 60% in size
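TGR 20 nM + NADPH 100 uM (dispensed conc.), cpd preinc 15 min RT; start with NADPH (500 uM addition) then DTNB (15 mM addition). Kinetic TNB absorbance, 405 nm filter. Four-parameter Hill fit across titration.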
Pf growth 96h: Primary qHTS for delayed death inhibitors of the malarial parasite plastid, 96 hour incubation; P. falciparum luciferase reporter growth, 96 h; Potency, µM (highest dose often 28.7 µM), inactives show at the top dose activity change, negative = inhibition, usual class: inhibitors; 320,000 tested, 6.9% active; AID 504834, 2011; note: potency is the fitted concentration of half-maximal effect; % is set by controls: 0 for no effect and ±100 for the full control effect
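Two parasite generations (96 h, 37 C, 5% CO2) of compound exposure in infected erythrocytes (0.05% parasitemia, 2% hematocrit). Luciferase-reporter P. falciparum; decreased luminescence indicates inhibited growth, aimed at apicoplast-acting delayed death.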
Pf growth 48h: Primary qHTS for delayed death inhibitors of the malarial parasite plastid, 48 hour incubation | P. falciparum luciferase growth in erythrocytes, 48 h | Potency, µM (titrated, usually from 28.7 µM), for the others: at the top dose activity change, negative = inhibition, hits mostly inhibitors | 310,000 tested, 5.9% active; note: potency is the fitted concentration of half-maximal effect; % is set by controls: 0 for no effect and ±100 for the full control effect
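Luminescence readout; reporter = integrated firefly luciferase in P. falciparum. RBC culture at 2% hematocrit, 0.1% parasitemia final, 37 C/5% CO2; decreased signal taken as growth inhibition.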
* = called active by the depositor; i = inactive; ? = inconclusive; . = no result given; [ ] = remark or other dose. A selection: hits, their analogues and other compounds. The true share with any hit is near 21%. Unless noted, calls come from the whole dose curve; as a rule, active = well fitted curve in the direction sought with a large enough effect; inconclusive = small, poorly fitted or top-dose-only effect, or another doubt; inactive = no such curve, though single readings can be large; an effect the other way counts as inactive or inconclusive.

SMILES	CHX counter	NS1 inh	Shiga inhibitor	Sm TGR inh	Pf growth 96h	Pf growth 48h
Cc1ccc(CC(=O)Nc2ncc([N+](=O)[O-])s2)cc1	30*	-33%	61	.	-20%	75%
Cc1ccc(C(=O)Nc2nnc(-c3ccco3)o2)cc1	44*	-1%	18	-4%	?	89%
CCOc1ccccc1NC(=O)NC1Cc2ccccc2C1	0	2%	12	17%	8.3µM*	?
OCCn1ccc(-c2ccccc2OCc2ccc(F)cc2)n1	-4	2%	-7	-1%	?	?
Cc1cc(NC(=O)CN(C)S(=O)(=O)c2cnc[nH]2)ccc1Br	8	-1%	-5	-8%	?	-13%
Cc1ccccc1-n1nc2c(c1NC(=O)/C=C\c1ccc3c(c1)OCO3)CSC2	-4	20%	-6	-7%	12µM*	?
COc1ccc(NC(=O)COC(=O)C2CCC(C(C)(C)C)CC2)c([N+](=O)[O-])c1 (stereo not drawn)	-3	13%	-4	-1%	?	16%
CCc1ccc(C(=O)c2cn(CC(=O)Nc3ccc(F)cc3)c3cc4c(cc3c2=O)OCO4)cc1	.	.	.	4%	.	.
CN1CC(=O)N(CC(=O)Nc2cccc(S(=O)(=O)N3CCOCC3)c2)C1=O	4	.	-1	4%	?	7%
CN1C(=O)C(=Cc2c(OCc3cnc(Cl)s3)ccc3ccccc23)C(=O)N(C)C1=O	53*	7%	83*	-9%	26%	37%
COc1ccc(CCNC(=O)c2nnn(-c3cccc(C)c3)c2N)cc1OC	1	7%	-6	-20%	.	-24%
CC(=O)Nc1sc(-c2ccccc2)nc1-c1ccccc1	-3	.	18	-6%	4.7µM*	4%
O=C(NCCSc1ccc(Cl)cc1)c1ccco1	14	-164%	16	-2%	?	.
O=C(Nc1ccc(C(=O)NCc2ccccc2)cc1)C1=CSCCO1	28*	-1%	38*	-7%	?	9%
O=C(Cc1ccsc1)NCc1ccccc1F	4	3%	-23	-13%	?	-75%
Cc1ccsc1/C=N/NC(=O)c1ccc2c(c1)OCCO2	23*	-38%	23	9%	20%	161%
O=C(COc1ccc2ccccc2c1Br)Nc1cccnc1	37*	-46%	138*	-1%	-11%	58%
Cc1ccc(-c2noc(C3CCCN(C(=O)c4ccccc4Br)C3)n2)cc1 (stereo not drawn)	27*	-22%	53*	3%	?	0%
COC(=O)c1sc2ccccc2c1-n1cccc1C(=O)C(=O)Nc1ccc(C)cc1	5	11%	26	0%	45%	25%
Cc1ccc2[nH]c(=O)c(CN(Cc3cccs3)Cc3nnnn3Cc3ccccc3)cc2c1	-1	?	-5	0%	-13%	12µM*
O=C(/C=C/c1ccc(O)c(O)c1)c1ccc(O)cc1O	10*	.	35*	.	.	.
Cn1cccc1/C=C1\SC(=O)N(c2ccccc2)C1=O	52*	2%	63*	1%	66%	104%
C(=N\N1CCN(Cc2cccc3ccccc23)CC1)/c1ccco1	9	14%	-8	-1%	112%	.
COc1ccc(/C=C/c2ccc3c(Br)ccc(O)c3n2)cc1	39*	1%	94*	-8%	6%	17%[0.00184 µM]
Cc1cccc(N2CCN(C(=O)CCS(=O)(=O)c3ccc4c(c3)NC(=O)CO4)CC2)c1C	-3	-1%	-11	-1%	0%	-19%
SMILES	CHX counter	NS1 inh	Shiga inhibitor	Sm TGR inh	Pf growth 96h	Pf growth 48h
COc1ccc(-c2c3c(cc4ncn(Cc5ccccc5)c24)COC3=O)cc1	.	.	.	32µM*	1%	?
CCOc1ccc(N(CC(=O)Nc2cccc(Br)c2)S(C)(=O)=O)cc1	26*	8%	64*	9%	-48%	3%
CCOc1cc(C(=O)OCc2cc(=O)n3nc(CC)sc3n2)cc(OCC)c1OCC	.	.	.	1%	.	.
CCCS(=O)(=O)N1CCC(C(=O)NCCN2CCC(Cc3ccccc3)CC2)CC1	6	-2%	1	4%	2%	4.1µM*
COc1cccc(CN2CC(C(=O)NCc3ccc(C)o3)CCC2=O)c1 (stereo not drawn)	-4	-5%	8	?	0%	4%
Cc1ccccc1NC(=O)c1ccc(F)c(S(=O)(=O)NC2CCCC2)c1	.	.	.	-1%	.	.
O=[N+]([O-])c1cccc(/C=N\NC2=CS(=O)(=O)C=C2)c1	.	-3%	.	.	.	.
COc1ccccc1N1CCN(S(=O)(=O)c2cc(C)sc2C)CC1	-5	-7%	-14	12%	4.7µM*	.
CCc1c(C)nc(SCC(=O)Nc2ccc(Br)cc2)[nH]c1=O	-6	4%	-11	6%	?	.
CCCCCn1c(CN2CCN(C(=O)c3ccco3)CC2)nc2c1c(=O)n(C)c(=O)n2C	-5	2%	-5	-41%	?	9.3µM*
O=C(C1=C[C@@H]2[C@H]3C(=O)N(c4cccc(Cl)c4)C(=O)[C@H]3[C@@H](C(=O)c3ccc(Cl)cc3)N2C=C1)c1ccccc1	1	15%	16	22µM*	-22%	4%
O=C(NC1CCCC1)C1CCN(S(=O)(=O)c2ccccc2)CC1	-4	1%	-3	2%	2%	?
COc1cc(C(=O)Oc2cccc(Nc3ncnc4ccccc34)c2)cc(OC)c1OC	8	-2%	16	-13%	0%	?
O=[N+]([O-])c1ccc(-c2csc(N/N=C/c3cccnc3)n2)cc1	3	6%	-7	-15%	3%	2%
COC(=O)C1CCN(CC(=O)Nc2cc(C)c3c(=O)oc4ccccc4c3n2)CC1	.	.	.	-2%	.	.
CCOc1ccc(NC(=S)Nc2ccc(C)c([N+](=O)[O-])c2)cc1	-5	-3%	-10	-16%	2.1µM*	.
CCS(=O)(=O)N1CCC(C(=O)NCCc2ccc(C)cc2)CC1	-4	-12%	13	-2%	?	4%
O=C(N/N=C1\C2CN3CCN(C2)CC1(c1ccccc1)C3)c1ccc(F)cc1	23*	17%	0	-3%	1%	-7%
COCCSc1nc(N)c(NC(=O)c2ccco2)c(=O)[nH]1	-2	0%	-12	-1%	3%	-4%
CCCCn1c(N)c(N(Cc2ccccc2OC)C(=O)c2ccc([N+](=O)[O-])s2)c(=O)[nH]c1=O	.	.	.	-33%	9.3µM*	10µM*
CCCN(CC(=O)Nc1ccccc1C)C(=O)Cc1c(C)nc2ccccc2c1C	.	.	.	7%	?	10µM*
O=C(Nc1ccncc1)C1CCN(S(=O)(=O)c2ccccc2C(F)(F)F)CC1	4	17%	-12	0%	3.3µM*	?
